Test results: the supplement of paper PMC6763611

Tested on: Plasmodium falciparum NF54
Assay: growth inhibition relative to untreated control; higher = more inhibition
Conditions: 72 h
Procedure, shortened: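 Growth inhibition was measured by SYBR Green fluorescence, normalised to untreated wells and corrected for background from uninfected erythrocytes. The parasites were P. falciparum NF54 ring stages (1% hematocrit, 1% parasitemia) exposed to single 5 μM or 1 μM doses of test compounds for 72 h at 37 °C, in either minimal RPMI or minimal RPMI containing 2.2 μM folate, 7.3 μM pABA, 7.3 μM pHBA, 111 μM tyrosine, 90 μM phenylalanine and tryptophan.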

[1] = 1 µM, MM + chorismate end-products (CM screening medium)
[2] = 5 µM, MM + chorismate end-products (CM screening medium)

Structure (SMILES)	growth inhibition [1] [%]	growth inhibition (1 µM, minimal medium (MM)) [%]	growth inhibition [2] [%]	growth inhibition (5 µM, minimal medium (MM)) [%]
O=C1[C@@H](Oc2ccccc2)[C@@H](c2ccc(Cl)cc2)N1CCn1cnc2c(NCc3ccccc3)ncnc21	< 0	22.4	< 0	7.4
CN1CCN(c2cc(-c3ccc(F)cc3)nc(-c3ccncc3)n2)CC1	79.9	95.3	92.9	96.5
CCOc1ccc(-c2nc(NC(=O)CS(=O)(=O)c3ccccc3)sc2C)cc1	96.4	95.3	95.3	92.6
Nc1ncnc2c1c(Cc1cccc3ccccc13)nn2CC1CCNCC1	18.3	59.9	19.1	< 0
N=C(N)c1ccc(OCCCCCOc2ccc(C(=N)N)cc2)cc1	98.6	96.8	99.4	94
CCc1ccc([C@@H]2C[C@H](C(F)(F)F)n3ncc(C(=O)NCc4ccc(OC)cc4)c3N2)cc1	31	6.61	24.8	3.56
O=C(Nc1cnc2ccccc2c1)c1cccc(-n2cnnn2)c1	94.1	96.4	86.9	87.1
Cc1nnc(NC(=O)c2cn(-c3ccccc3)nc2-c2ccccc2C)o1	89.2	87.7	83.6	83.6
Cc1ccc2cc(C3NC(=O)c4ccccc4N3)c(Cl)nc2c1 (stereo unspecified)	86	82.6	95.2	88.5
CC[C@@H](CO)NCCN[C@@H](CC)CO	12.3	28.8	0.997	3.8
N#CCN(CCCCN1CCN(c2ccc(F)cc2)CC1)C(=O)OCc1ccccc1	20.2	7.66	32.3	18.1
COc1cccc(-c2nc3c(N4CCCC4)cccc3n2CC2CCCN2)n1 (stereo unspecified)	79.8	71.2	96.1	89.8
Cc1cc(Nc2ccncc2)n2nc(C)c(-c3ccccc3Cl)c2n1	95.7	94.2	94	92.2
CNC(=O)C1Cc2ccccc2N1C(=O)Cc1ccc(F)cc1 (stereo unspecified)	10.9	< 0	< 0	< 0
Cc1cc2nc(NC(=O)C(C)(C)C)nc(Cl)c2n1Cc1ccc(Cl)cc1	35.7	28.8	< 0	< 0
CCOC(=O)c1noc(N)c1-c1ccccc1	59.8	12.2	44.4	0.705
Cc1cccc(-c2nc(Nc3ccncn3)c3sccc3n2)n1	81.1	89.4	> 100	98.7
CC(c1cc(Cl)cc(Cl)c1)N(C)c1ncc2c(N)nc(N)nc2n1 (stereo unspecified)	54.9	91.6	53	77.7
O=C([C@@H](c1ccc(Cl)cc1)c1cccnc1)N1CCN(c2ccc(C(F)(F)F)cc2)CC1	< 0	< 0	< 0	7.9
